# According to PubChem BioAssay (NCATS):
# “And” between values parts separate entries of the source, which are not always exact repeats. Identical values can stand only once. Inconclusive results are not listed. Entries that show only a call come without a potency. Values without a mark were called inactive. The source made the active and inactive calls. Calls follow the shape of the dose curve; as a rule, active = well fitted inhibition curve with a large enough effect; inconclusive = small, poorly fitted or top-dose-only effect; inactive = flat fitted curve, though single readings scatter.
# Experiments:
# PC15 = assay: qHTS profiling for inhibitors of Plasmodium falciparum proliferation (AID 504749); also: potency is read from the fitted curve at half-maximal effect; conditions: P. falciparum in erythrocytes, SYBR Green DNA, 72 h; series mostly up to 28.7 µM
# Method in brief: (§1)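 Infected RBCs, 0.3% parasitemia/2.5% Hct final; cpd 72 h, 37 C, 5% CO2; lysis buffer with saponin/triton/SYBR Green I, o/n RT dark; FI 485/535; norm. to artemisinin (0.29 uM) and DMSO.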
# PC49 = assay: as above; conditions: P. falciparum in erythrocytes, SYBR Green DNA, 72 h; series mostly up to 28.7 µM
# Method in brief: as §1
# SC27B = assay: as above; conditions: P. falciparum in erythrocytes, SYBR Green DNA, 72 h; series mostly up to 28.7 µM
# Method in brief: as §1
# TAB109 = assay: as above; conditions: P. falciparum in erythrocytes, SYBR Green DNA, 72 h; series mostly up to 28.7 µM
# Method in brief: as §1
# TAB113 = assay: as above; conditions: P. falciparum in erythrocytes, SYBR Green DNA, 72 h; series mostly up to 28.7 µM
# Method in brief: as §1
# TAB165 = assay: as above; conditions: P. falciparum in erythrocytes, SYBR Green DNA, 72 h; series mostly up to 28.7 µM
# Method in brief: as §1
# CRL-7250 = normal cell line; assay: Cytotoxic Profiling of Annotated Libraries Using Quantitative High-Throughput Screening (AID 1296008); conditions: Five cell lines viability, CellTiter-Glo ATP luminescence, 48-72 h; max response: hits give low values; also: potency is read from the fitted curve at half-maximal effect
# Method in brief: (§2)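 Cytotoxicity was measured as CellTiter-Glo ATP luminescence, read after 10 min at room temperature. Compound treatment of the cells lasted 48 or 72 hr at 37 degrees Celsius in a qHTS format.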
# HEK293 = assay: as above; conditions: Five cell lines viability, CellTiter-Glo ATP luminescence, 48-72 h; max response: hits give low values
# Method in brief: as §2
# HaCat [1] = assay: as above; conditions: Five cell lines viability, CellTiter-Glo ATP luminescence, 48-72 h; max response: hits give low values
# Method in brief: as §2
# KB-3-1 = assay: as above; conditions: Five cell lines viability, CellTiter-Glo ATP luminescence, 48-72 h; max response: hits give low values
# Method in brief: as §2
# NIH3T3 = assay: as above; conditions: Five cell lines viability, CellTiter-Glo ATP luminescence, 48-72 h; max response: hits give low values
# Method in brief: as §2
# HACAT [2] = assay: qHTS assay to identify novel small-molecules to repurpose for Merkel cell carcinoma treatment (AID 1296009); conditions: MCC and control cell lines, CellTiter-Glo viability, 72 h; at 44.8 µM (top of the series) unless noted
# Method in brief: (§3)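 72 hr, 37 degree celsius; NPC 8-pt / MIPE 11-pt dose response; compound pinned in DMSO; CellTiter-Glo, 10 min RT, luminescence; normalized to no-cell and DMSO controls.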
# MCC-13 = assay: as above; conditions: MCC and control cell lines, CellTiter-Glo viability, 72 h; series mostly up to 46 µM
# Method in brief: as §3
# MCC-26 = assay: as above; conditions: MCC and control cell lines, CellTiter-Glo viability, 72 h; series mostly up to 46 µM
# Method in brief: as §3
# MKL-1 = assay: as above; conditions: MCC and control cell lines, CellTiter-Glo viability, 72 h; series mostly up to 46 µM
# Method in brief: as §3
# MKL-2 = assay: as above; conditions: MCC and control cell lines, CellTiter-Glo viability, 72 h; series mostly up to 46 µM
# Method in brief: as §3
# PC26 = assay: qHTS profiling for inhibitors of Plasmodium falciparum proliferation (AID 504749); also: potency is read from the fitted curve at half-maximal effect; conditions: P. falciparum in erythrocytes, SYBR Green DNA, 72 h; series mostly up to 28.7 µM
# Method in brief: as §1
# W2 = assay: as above; conditions: P. falciparum in erythrocytes, SYBR Green DNA, 72 h; series mostly up to 28.7 µM
# Method in brief: as §1
# HEK293T = assay: qHTS assay to identify novel small-molecules to repurpose for Merkel cell carcinoma treatment (AID 1296009); conditions: MCC and control cell lines, CellTiter-Glo viability, 72 h; at 44.8 µM (top of the series)
# Method in brief: as §3
# Also: nearly all actives have a fitted effect of over 60% in size.
structure (smiles),measurement,setting,value
CC(C)(N)Cc1ccc(Cl)cc1,Potency,PC15,inactive
same,Potency,PC49,inactive
same,Potency,SC27B,inactive
same,Potency,TAB109,inactive
same,Potency,TAB113,inactive
same,Potency,TAB165,inactive
same,max response,CRL-7250,0.791%
same,max response,HEK293,3.33%
same,outcome,HaCat [1],inactive
same,max response,KB-3-1,-1.79%
same,outcome,NIH3T3,inactive
same,outcome,HACAT [2],inactive
same,Potency,MCC-13,inactive
same,Potency,MCC-26,inactive
same,Potency,MKL-1,inactive
same,Potency,MKL-2,inactive
Clc1cccc(N2CCNCC2)c1,Potency,PC15,inactive
same,Potency,PC26,inactive
same,Potency,PC49,inactive
same,Potency,SC27B,inactive
same,Potency,TAB113,inactive
same,Potency,TAB165,inactive
same,Potency,W2,7.57 µM (active)
same,max response,CRL-7250,1.11%
same,max response,HEK293,1.3%
same,outcome,HaCat [1],inactive
same,max response,KB-3-1,5.71%
same,outcome,NIH3T3,inactive
same,outcome,HACAT [2],inactive
same,Potency,MCC-13,inactive
same,Potency,MCC-26,inactive
same,Potency,MKL-1,inactive
same,Potency,MKL-2,inactive
NCC(O)c1ccc(O)cc1 (stereo not drawn),Potency,PC15,inactive
same,Potency,PC26,inactive
same,Potency,PC49,inactive
same,Potency,SC27B,inactive
same,Potency,TAB109,inactive
same,Potency,TAB113,inactive
same,Potency,TAB165,inactive
same,max response,CRL-7250,4.85%
same,max response,HEK293,4.81%
same,max response,HaCat [1],-2.74%
same,max response,KB-3-1,-4.37%
same,max response,NIH3T3,-5.72%
same,Potency,MCC-13,inactive
same,Potency,MCC-26,inactive
same,Potency,MKL-1,inactive
same,Potency,MKL-2,inactive
C[C@]12CC[C@H]3[C@@H](CCC4=CC(=O)CC[C@@H]43)[C@@H]1CC[C@@H]2OC(=O)CCc1ccccc1,max response,CRL-7250,-4.34%
same,Potency,HEK293,23.7 µM (active)
same,max response,HaCat [1],1.58%
same,max response,NIH3T3,-2.8%
same,Potency,MCC-13,inactive
same,Potency,MKL-1,inactive
same,Potency,MKL-2,inactive
Cc1ccc2c(c1)C1CN(C)CCC1N2 (stereo not drawn),max response,CRL-7250,-0.945%
same,max response,HEK293,1.62%
same,outcome,HaCat [1],inactive
same,max response,KB-3-1,-4.81%
same,outcome,NIH3T3,inactive
same,outcome,HACAT [2],inactive [at 17.4 µM]
same,Potency,MCC-13,inactive
same,Potency,MCC-26,inactive
same,Potency,MKL-1,inactive
same,Potency,MKL-2,inactive
O=C(O)c1ccc2[nH]cc(CCCCN3CC=C(c4ccccc4)CC3)c2c1,Potency,PC15,inactive
same,Potency,PC26,inactive
same,Potency,PC49,inactive
same,Potency,SC27B,inactive
same,Potency,TAB109,inactive
same,Potency,TAB113,inactive
same,Potency,TAB165,inactive
same,max response,CRL-7250,-7.24%
same,max response,HEK293,-0.718%
same,outcome,HaCat [1],inactive
same,max response,KB-3-1,-2.41%
same,outcome,NIH3T3,inactive
same,outcome,HACAT [2],inactive
same,Potency,MCC-13,inactive
same,Potency,MCC-26,inactive
same,Potency,MKL-1,inactive
same,Potency,MKL-2,inactive
NCC(CC(=O)O)c1ccc(Cl)cc1 (stereo not drawn),Potency,PC15,inactive
same,Potency,PC26,inactive
same,Potency,PC49,inactive
same,Potency,SC27B,inactive
same,Potency,TAB109,inactive
same,Potency,TAB113,inactive
same,Potency,TAB165,inactive
same,Potency,W2,inactive
same,max response,CRL-7250,2.02%
same,max response,HEK293,-1.23%
same,outcome,HaCat [1],inactive
same,max response,KB-3-1,2.79%
same,max response,NIH3T3,0.0761%
same,outcome,HACAT [2],inactive [at 0.588 µM]
same,"activity change, negative = cytotoxicity",MCC-13,-6.05% [at 0.597 µM]
same,"activity change, negative = cytotoxicity",MCC-26,-16.1% [at 0.597 µM]
same,"activity change, negative = cytotoxicity",MKL-1,-6.57% [at 0.597 µM]
same,"activity change, negative = cytotoxicity",MKL-2,-11.6% [at 0.597 µM]
C=C1CC[C@@]2(O)[C@H]3Cc4ccc(O)c5c4[C@@]2(CCN3CC2CC2)[C@H]1O5,Potency,PC15,inactive
same,Potency,PC26,inactive
same,Potency,PC49,inactive
same,Potency,SC27B,inactive
same,Potency,TAB109,inactive
same,Potency,TAB113,inactive
same,Potency,TAB165,inactive
same,Potency,W2,6.75 µM (active)
same,max response,CRL-7250,2.77%
same,max response,HEK293,-5.09%
same,outcome,HaCat [1],inactive
same,max response,KB-3-1,3.52%
same,outcome,NIH3T3,inactive
same,outcome,HACAT [2],inactive
same,Potency,MCC-13,inactive
same,Potency,MKL-1,inactive
same,Potency,MKL-2,inactive
C=CCN1CC[C@]23c4c5ccc(O)c4O[C@H]2C(=O)CC[C@@]3(O)[C@H]1C5,max response,CRL-7250,-3.06%
same,max response,HEK293,-4.65%
same,max response,HaCat [1],-19.7%
same,max response,KB-3-1,-7.11% and -7.3%
same,max response,NIH3T3,-3.86%
same,Potency,MCC-13,inactive
same,Potency,MKL-1,inactive
same,Potency,MKL-2,inactive
FC(F)(F)c1cccc(C2=CCN(CCc3ccc4ccccc4c3)CC2)c1,Potency,PC15,inactive
same,Potency,PC26,inactive
same,Potency,PC49,inactive
same,Potency,SC27B,inactive
same,Potency,TAB113,inactive
same,Potency,TAB165,inactive
same,Potency,W2,inactive
same,max response,CRL-7250,-12.8%
same,outcome,HEK293,inactive
same,outcome,HaCat [1],inactive
same,max response,KB-3-1,-4.6%
same,outcome,NIH3T3,inactive
same,outcome,HACAT [2],inactive
same,outcome,HEK293T,inactive
same,Potency,MCC-13,inactive
same,Potency,MKL-1,inactive
same,Potency,MKL-2,inactive
CCN(CC)CCOC(=O)C(O)(c1ccccc1)c1ccccc1,Potency,PC15,inactive
same,Potency,PC26,inactive
same,Potency,PC49,inactive
same,Potency,SC27B,inactive
same,Potency,TAB109,inactive
same,Potency,TAB113,inactive
same,Potency,TAB165,inactive
same,max response,CRL-7250,-0.239%
same,max response,HEK293,3.4%
same,max response,HaCat [1],-11%
same,max response,KB-3-1,-1.34%
same,outcome,NIH3T3,inactive
same,Potency,MCC-13,inactive
same,Potency,MKL-1,inactive
same,Potency,MKL-2,inactive
